# Laboratory results reported in PubChem BioAssay (EPA / NIEHS).
# Inconclusive results are not listed. Calls of active or inactive are those of the source. The calls were made as follows, unless noted: active = hit-call score of the fitted dose curve at least 0.9, where 1 is the maximum; inconclusive = response in the unintended direction; inactive = score below 0.9.
# Biological target: Norway rat Vesicular Monoamine Transporter (VMAT2), neurotransmitter transporter, Slc18a2 (gene 25549) (UniProt Q01827)
# Sequence (Q01827 whole entry, looked up): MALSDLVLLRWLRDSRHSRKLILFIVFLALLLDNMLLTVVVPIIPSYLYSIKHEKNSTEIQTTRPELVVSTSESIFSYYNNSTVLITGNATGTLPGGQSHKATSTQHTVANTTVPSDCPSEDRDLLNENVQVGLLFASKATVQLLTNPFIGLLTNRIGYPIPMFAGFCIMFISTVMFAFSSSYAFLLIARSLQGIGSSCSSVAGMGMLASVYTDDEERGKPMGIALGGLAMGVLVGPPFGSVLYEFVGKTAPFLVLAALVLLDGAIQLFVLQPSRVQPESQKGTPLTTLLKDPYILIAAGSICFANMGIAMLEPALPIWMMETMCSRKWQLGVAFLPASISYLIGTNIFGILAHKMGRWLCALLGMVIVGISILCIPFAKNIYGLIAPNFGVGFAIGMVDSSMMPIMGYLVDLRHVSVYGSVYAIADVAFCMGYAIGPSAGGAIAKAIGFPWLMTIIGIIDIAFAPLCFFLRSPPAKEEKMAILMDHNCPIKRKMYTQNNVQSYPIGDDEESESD
# Assay: NVS_TR_rVMAT2: NovaScreen (NVS) Transporter Assay for Norway rat Vesicular Monoamine Transporter (VMAT2), neurotransmitter transporter (AID 2283376);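 also: actives lower the bound radioligand signal below the DMSO level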
# Method in brief: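 Tissue: rat forebrain extract. Format: competitive radioligand binding, cell-free. Timepoint: 1 h. Readout: filter radiodetection/scintillation. Screen: 25 uM in duplicate, then concentration series for actives. Baseline: DMSO.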
SMILES,outcome,AC50
O=C(OC[C@H]1O[C@@H](OC(=O)c2cc(O)c(O)c(OC(=O)c3cc(O)c(O)c(O)c3)c2)[C@H](OC(=O)c2cc(O)c(O)c(OC(=O)c3cc(O)c(O)c(O)c3)c2)[C@@H](OC(=O)c2cc(O)c(O)c(OC(=O)c3cc(O)c(O)c(O)c3)c2)[C@@H]1OC(=O)c1cc(O)c(O)c(OC(=O)c2cc(O)c(O)c(O)c2)c1)c1cc(O)c(O)c(OC(=O)c2cc(O)c(O)c(O)c2)c1,inactive,
O=C(c1ccc(OCCN2CCCCC2)cc1)c1c(-c2ccc(O)cc2)sc2cc(O)ccc12,,0.563 µM (active)
Cc1occc1C(=O)Nc1ccc(C(=O)N2CCC(F)(F)/C(=C\C(=O)N3CCC(N4CCCCC4)CC3)c3ccccc32)cc1,,5.73 µM (active)
Nc1ccc2c(c1)C(=O)c1ccccc1C2=O,inactive,
O=C1c2ccccc2C(=O)N1CCc1noc(-c2ccc(CN3CCCCCC3)s2)n1,,2.87 µM (active)
CCCCC(CC)COC(=O)c1ccccc1C(=O)O (configuration not stated),inactive,
Cc1ccccc1Cl,inactive,

# Tested on: not listed separately
# Assay: CCTE_Harrill_HTTr_Apoptosis_PRF_DMEM_12hr: (Pilot) CCTE's 12-hour Apoptosis Assessment for the High-Throughput Transcriptomics (HTTr) Platform, in MCF-7 cells cultured in phenol red-free DMEM + 10% charcoal-stripped fetal bovine serum, Harrill Lab (AID 2283985; active = hit-call score of the fitted dose curve at least 0.9, where 1 is the maximum; inactive = score below 0.9)
# Method in brief: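 MCF-7 cells in phenol red-free DMEM with 10% charcoal-stripped FBS, eight-point dilution series, 12 h exposure. Caspase-3/7 activation imaged by high content imaging with CellEvent Green reagent; bidirectional fit vs DMSO.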
SMILES,outcome,AC50
Nc1nc(Cl)nc2c1ncn2[C@H]1C[C@H](O)[C@@H](CO)O1,inactive,
S=C([S-])NCCNC(=S)[S-].[Mn+2],inactive,
CC(C)CCCCCCc1ccc(O)cc1,,61.8 µM (active)
CC[C@H](C)C(=O)O[C@H]1C[C@@H](C)C=C2C=C[C@H](C)[C@H](CC[C@@H]3C[C@@H](O)CC(=O)O3)[C@H]21,inactive,
O=C(O)Cc1cc(I)c(Oc2cc(I)c(O)c(I)c2)c(I)c1,inactive,
